Source: PubChem BioAssay AID1159580 (chemical genetic matrix, 2015)
Among all 5,500 compounds or so, about 2,000 (36%) were called active. Another 18% or so got no clear call; they are omitted. Cut-off read from the data, not from the text of the source: active = normalized growth mostly below about 0.91 (no sharp cut-off); inconclusive = no clear call, values can overlap the other calls; inactive = mostly above about 0.92. The list shows a part of the results.

Assay: chemical genetic growth profiling, strain panel (AID 1159580);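 note: tested at 20 µM; growth read once vehicle control cultures reached saturation at 30 °C; 1 = growth at the plate median or of vehicle wells; lower values mean less growth of the strain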
Details: S. cerevisiae deletion strains, growth OD

Measured: normalized growth

COC(=O)CCCOc1ccc(Cl)cc1Cl
inactive: locus YAL013W, strain DEP1, active compounds read low 0.986 | locus YAL021C, strain ccr4, active compounds read low 0.988 | locus YAL026C, strain drs2, active compounds read low 0.966 | locus YAL030W, strain snc1, active compounds read low 0.968 | locus YBL061C, strain skt5, active compounds read low 0.952 | locus YBR009C, strain hhf1, active compounds read low 0.955 | locus YBR021W, strain FUR4, active compounds read low 0.931 | locus YBR023C, strain chs3, active compounds read low 0.96 | locus YBR171W, strain sec66, active compounds read low 0.916 | locus YBR229C, strain ROT2, active compounds read low 0.993 | locus YBR231C, strain swc5, active compounds read low 0.964 | locus YBR279W, strain paf1, active compounds read low 0.961 | locus YCL011C, strain gbp2, active compounds read low 0.967 | locus YCL016C, strain dcc1, active compounds read low 0.959 | locus YCL029C, strain bik1, active compounds read low 1 | locus YCL061C, strain MRC1, active compounds read low 0.953 | locus YCL069W, strain vba3, active compounds read low 0.962 | locus YCR088W, strain abp1, active compounds read low 0.955 | locus YDL005C, strain med2, active compounds read low 0.958 | locus YDL035C, strain GPR1, active compounds read low 1 | locus YDL040C, strain nat1, active compounds read low 0.954 | locus YDL074C, strain BRE1, active compounds read low 0.999 | locus YDL101C, strain DUN1, active compounds read low 1.02 | locus YDL134C, strain PPH21, active compounds read low 0.998 | locus YDL185W, strain tfp1, active compounds read low 0.988 | locus YDL192W, strain arf1, active compounds read low 0.996 | locus YDR001C, strain nth1, active compounds read low 0.967 | locus YDR069C, strain doa4, active compounds read low 0.967 | locus YDR101C, strain arx1, active compounds read low 0.987 | locus YDR137W, strain rgp1, active compounds read low 0.899 | locus YDR150W, strain NUM1, active compounds read low 0.989 | locus YDR159W, strain sac3, active compounds read low 0.956 | locus YDR162C, strain NBP2, active compounds read low 0.991 | locus YDR195W, strain ref2 0.972 | locus YDR297W, strain sur2, active compounds read low 0.961 | locus YDR318W, strain mcm21, active compounds read low 0.993 | locus YDR334W, strain swr1, active compounds read low 0.974 | locus YDR335W, strain msn5, active compounds read low 0.968 | locus YDR388W, active compounds read low 0.992 | locus YDR392W, strain spt3, active compounds read low 0.902 | locus YDR502C, strain sam2, active compounds read low 0.995 | locus YEL003W, strain gim4, active compounds read low 0.966 | locus YEL037C, strain rad23, active compounds read low 0.968 | locus YEL061C, strain CIN8 (second series), active compounds read low 0.961 | locus YEL061C, strain CIN8, active compounds read low 0.985 | locus YER015W, strain faa2, active compounds read low 0.959 | locus YER016W, strain bim1, active compounds read low 0.964 | locus YER110C, active compounds read low 0.995 | locus YER111C, strain swi4, active compounds read low 0.956 | locus YER155C, strain BEM2 (second series), active compounds read low 0.922 | locus YER155C, strain BEM2, active compounds read low 0.984 | locus YER167W, strain BCK2, active compounds read low 1 | locus YFR010W, strain ubp6, active compounds read low 0.974 | locus YGL078C, strain dbp3, active compounds read low 0.983 | locus YGL086W, strain mad1, active compounds read low 0.991 | locus YGL167C, strain pmr1, active compounds read low 0.953 | locus YGL173C, strain kem1, active compounds read low 0.948 | locus YGL227W, strain vid30, active compounds read low 0.95 | locus YGL240W, strain doc1, active compounds read low 0.949 | locus YGL248W, strain PDE1, active compounds read low 1 | locus YGL253W, strain hxk2, active compounds read low 0.965 | locus YGR078C, strain PAC10, active compounds read low 0.991 | locus YGR135W, strain pre9, active compounds read low 0.994 | locus YGR229C, strain SMI1, active compounds read low 0.994 | locus YGR252W, strain gcn5, active compounds read low 0.977 | locus YHR013C, strain ard1, active compounds read low 0.958 | locus YHR027C, strain rpn1, active compounds read low 0.975 | locus YHR030C, strain SLT2, active compounds read low 0.994 | locus YHR079C, strain IRE1 (second series), active compounds read low 1 | locus YHR094C, strain hxt1, active compounds read low 0.985 | locus YHR129C, strain ARP1, active compounds read low 0.994 | locus YHR142W, strain chs7, active compounds read low 0.965 | locus YHR200W, strain rpn10, active compounds read low 0.996 | locus YIL066C, strain RNR3, active compounds read low 0.993 | locus YIL073C, strain SPO22, active compounds read low 1.07 | locus YIL125W, strain kgd1, active compounds read low 0.983 | locus YIR030C, strain dcg1, active compounds read low 0.994 | locus YJL092W, strain hpr5, active compounds read low 0.957 | locus YJL095W, strain BCK1 (second series), active compounds read low 0.955 | locus YJL095W, strain BCK1, active compounds read low 0.942 | locus YJL115W, strain asf1, active compounds read low 0.967 | locus YJL129C, strain trk1, active compounds read low 0.931 | locus YJL134W, strain LCB3, active compounds read low 0.995 | locus YJL154C, strain vps35, active compounds read low 0.971 | locus YJL164C, strain tpk1, active compounds read low 0.964 | locus YJL166W, strain qcr8, active compounds read low 0.955 | locus YJL168C, strain set2, active compounds read low 1.01 | locus YJL187C, strain SWE1 (second series), active compounds read low 1 | locus YJL187C, strain SWE1, active compounds read low 0.973
